PubChem BioAssay (NCATS)
Unmarked numbers belong to inactive results. Records with an inconclusive call do not appear. Entries that show only a call come without a potency. Calls of active or inactive are those of the source. Calls come from the whole dose curve; as a rule, active = well fitted curve in the direction sought with a large enough effect; inconclusive = small, poorly fitted or top-dose-only effect, or another doubt; inactive = no such curve, though single readings can be large; an effect the other way counts as inactive or inconclusive.

Key:
[1] = Primary qHTS for inhibitors of nuclear receptor binding SET domain protein 2 (NSD2) in an RCH-ACV wild type WT cells (2C) (AID 1645877); note: nearly all actives have a fitted effect of over 70% in size; note: potency is the fitted concentration of half-maximal effect
[2] = target: Glutathione peroxidase 1 (Homo sapiens) (UniProt P07203); experiment: Primary qHTS Assay for Inhibitors of Recombinant Selenoprotein Glutathione Peroxidase 1 (GPX1) (AID 1845191); note: nearly all actives have a fitted effect of over 65% in size
Chain of Glutathione peroxidase 1 (Homo sapiens) (P07203 whole entry, looked up): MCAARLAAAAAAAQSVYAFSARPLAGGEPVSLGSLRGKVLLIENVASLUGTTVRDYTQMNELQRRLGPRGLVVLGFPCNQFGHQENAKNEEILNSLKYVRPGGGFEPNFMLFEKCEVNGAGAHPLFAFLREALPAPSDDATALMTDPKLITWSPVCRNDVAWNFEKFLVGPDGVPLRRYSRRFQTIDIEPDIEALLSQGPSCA
In short: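 10 nM GPX1 + cpd, 30 min RT; start w/ 1 mM GSH, 0.5 mM cumene hydroperoxide, 0.5 mM NADPH, 100 nM GR, 0.01% BSA; buffer 50 mM Tris-HCl pH 7.5, 2 mM EDTA, 150 mM NaCl; Fl 340/450, 0 & 15 min.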

[3] = target: Phospholipid hydroperoxide glutathione peroxidase GPX4 (Homo sapiens) (UniProt P36969); experiment: Primary qHTS Assay for Inhibitors of Recombinant Selenoprotein Glutathione Peroxidase 4 (GPX4) (AID 1845192); note: nearly all actives have a fitted effect of over 65% in size; for activity change, negative = inhibition: series mostly up to about 50 µM
Chain of Phospholipid hydroperoxide glutathione peroxidase GPX4 (Homo sapiens) (P36969 whole entry, looked up): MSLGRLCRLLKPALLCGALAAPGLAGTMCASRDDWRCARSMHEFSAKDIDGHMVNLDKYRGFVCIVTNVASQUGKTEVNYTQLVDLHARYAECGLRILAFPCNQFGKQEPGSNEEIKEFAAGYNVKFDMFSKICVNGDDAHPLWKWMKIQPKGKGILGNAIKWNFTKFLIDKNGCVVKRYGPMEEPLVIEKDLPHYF
In short: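 NADPH consumption, followed by fluorescence at 340/450 nm between 0 and 15 min, reports GPX4 activity via coupled glutathione reductase (100 nM). Enzyme 200 nM was pre-exposed to compound 30 min; 0.5 mM cumene hydroperoxide and 1 mM GSH served as substrates.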

[4] = target: Luciferin 4-monooxygenase (Photinus pyralis) (UniProt P08659); experiment: Primary firefly luciferase (FLuc) qHTS assay for identification of artifact compounds. (AID 1845220); note: nearly all actives have a fitted effect of over 60% in size; for activity change, negative = inhibition: series mostly up to about 54 µM
In short: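 FLuc 10 nM; luciferin 10 uM; ATP 10 uM; Tris-acetate pH 7.6, Mg-acetate 10 mM; 15 min RT preincubation; 5 min reaction; luminescence.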

[5] = Primary fluorescence-based thiol-reactive (MSTI) qHTS assay for identification of artifact compounds. (AID 1845221); note: nearly all actives have a fitted effect of over 65% in size; note: potency is the fitted concentration of half-maximal effect;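 for activity change, negative = thiol reactive: series mostly up to about 54 µM; thiol-reactive compounds lower the probe fluorescence signal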
In short: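 One-hour, room-temperature, dark incubation of compound with 4 uM MSTI in PBS (pH 7.4, 2% DMSO) precedes a fluorescence read at 525 nm excitation, 598 nm emission; Hill-equation fitting yields concentration-response values.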

[6] = tested on: Nanoluciferase (engineered Oplophorus gracilirostris luciferase); experiment: Primary Nanoluciferase (NLuc) qHTS assay for identification of artifact compounds. (AID 1845222);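 note: NLuc secreted into diluted conditioned medium of S16 cells; series mostly up to about 54 µM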
In short: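 NLuc from S16 cell medium (1:55) plus test compounds, 15 min, room temperature. Luminescence after Nano-Glo (1:100) addition, 5 min.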

[7] = Primary redox qHTS assay for identification of artifact compounds. (AID 1845223)
In short: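 Amplex Red (25 uM) and HRP (250 mU/mL) in HBSS, with compounds for 15 min, then 250 uM DTT for 30 min, room temperature, dark. Fluorescence 525/598 nm read; normalized to DMSO and 10 uM DA3003; Hill fit.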

## COc1cc(C(=O)OC[C@@]2(O)CO[C@@H](O[C@H]3[C@H](Oc4ccc(C(=O)O)cc4OC)O[C@H](CO)[C@@H](O)[C@@H]3O)[C@@H]2O)ccc1O
[1]
  Potency: inactive
[2]
  Potency: inactive
[3]
  Potency: inactive
[4]
  Potency: inactive
[5]
  Potency: inactive
[6]
  Potency: inactive
[7]
  Potency: inactive

## C[C@@H]1O[C@@H](O[C@@H]2[C@@H](O)[C@H](O[C@H]3[C@H](O[C@H]4CC[C@@]5(C)C(CC[C@]6(C)C5CC=C5[C@@H]7CC(C)(C)CC[C@]7(C(=O)O[C@@H]7O[C@H](CO)[C@@H](O)[C@H](O)[C@H]7O[C@@H]7O[C@@H](C)[C@H](O[C@@H]8O[C@@H](C)[C@H](O)[C@@H](O)[C@H]8O)[C@@H](O)[C@H]7O)CC[C@]56C)[C@@]4(C)CO)O[C@H](C(=O)O)[C@@H](O)[C@@H]3O)O[C@H](CO)[C@H]2O)[C@H](O)[C@H](O)[C@H]1O (some centres undefined)
[1]
  activity change, negative = cell killing: -3.64% [at 9.23 µM]
[2]
  activity, negative = inhibition: -4.58% [at 9.52 µM]
[3]
  activity change, negative = inhibition: 1.11% [at 9.73 µM]
[4]
  activity change, negative = inhibition: -1.57% [at 11.6 µM]
[5]
  activity change, negative = thiol reactive: 155% [at 11.5 µM]
[6]
  activity, negative = inhibition: 0% [at 11.6 µM]
[7]
  redox activity (% of DA3003): 1.07% [at 11.5 µM]

## C=C(C)C(=O)OC1C(OC(C)=O)/C(C=O)=C\CC/C(CO)=C/C2OC(=O)C(=C)C21 (centres undefined)
[1]
  Potency: 1.42 µM (active)
[2]
  Potency: inactive
[3]
  Potency: inactive
[4]
  Potency: inactive
[5]
  Potency: inactive
[6]
  Potency: inactive
[7]
  Potency: inactive

## CC(=O)O[C@@H]1[C@@H](CO)O[C@@](CO)(O[C@H]2O[C@H](COC(=O)/C=C/c3ccccc3)[C@@H](O)[C@H](O)[C@H]2O)[C@H]1O
[1]
  Potency: inactive
[2]
  Potency: inactive
[3]
  Potency: inactive
[4]
  Potency: inactive
[5]
  Potency: 4.62 µM (active)
[6]
  Potency: inactive
[7]
  Potency: inactive

## O=C(O)/C=C/c1ccc(O)c(O[C@@H]2O[C@H](CO)[C@@H](O)[C@H](O)[C@H]2O)c1
[1]
  Potency: inactive
[2]
  Potency: inactive
[3]
  Potency: inactive
[4]
  Potency: inactive
[5]
  Potency: 4.65 µM (active)
[6]
  Potency: inactive
[7]
  Potency: inactive

## C[C@H](N)C(=O)N[C@@H](Cc1ccc(O)cc1)C(=O)N1CCC[C@H]1C(=O)NCC(=O)N[C@@H](CCCCN)C(=O)N[C@@H](Cc1ccccc1)C(N)=O
[1]
  outcome: inactive [at 9.23 µM]
[2]
  activity, negative = inhibition: 0.372% [at 9.52 µM]
[3]
  activity change, negative = inhibition: -6.9% [at 9.73 µM]
[4]
  activity change, negative = inhibition: 3.15% [at 11.6 µM]
[5]
  activity change, negative = thiol reactive: -3.19% [at 11.5 µM]
[6]
  activity, negative = inhibition: 4.39% [at 11.6 µM]
[7]
  redox activity (% of DA3003): -3.11% [at 11.5 µM]

## O=C(O)C(O[C@@H]1O[C@H](CO[C@@H]2O[C@H](CO)[C@@H](O)[C@H](O)[C@H]2O)[C@@H](O)[C@H](O)[C@H]1O)c1ccccc1 (some centres undefined)
[1]
  Potency: inactive
[2]
  Potency: inactive
[3]
  Potency: inactive
[4]
  Potency: inactive
[5]
  Potency: inactive
[6]
  Potency: inactive
[7]
  Potency: inactive

## CC1(CCOC2OC(CO)C(O)C(O)C2O)CCC23OC2(C1)C(O)CC1C(C)(C(=O)O)CCCC13C (centres undefined)
[1]
  Potency: inactive
[2]
  Potency: inactive
[3]
  Potency: inactive
[4]
  Potency: inactive
[5]
  Potency: inactive
[6]
  Potency: inactive
[7]
  Potency: inactive

## C=C[C@@]12COC(=O)C(=C)C1[C@@H](O)[C@H](C(=C)C(=O)OC)[C@@H](OC(=O)C(=C)CO)C2 (some centres undefined)
[1]
  Potency: 7.09 µM (active)
[2]
  Potency: inactive
[3]
  Potency: inactive
[4]
  Potency: inactive
[5]
  Potency: 11.6 µM (active)
[6]
  Potency: inactive
[7]
  Potency: inactive

## O=C(CCCCN1CCOCC1)Nc1ccc(-c2cccnc2)cc1
[1]
  Potency: inactive
[2]
  Potency: inactive
[3]
  Potency: inactive
[4]
  Potency: inactive
[5]
  Potency: inactive
[6]
  Potency: inactive
[7]
  Potency: inactive

## C=CC1(C)C=C2CCC3C(C)(C)C(O[C@@H]4O[C@@H](CO)[C@H](O)[C@H]4O)CCC3(C)C2CC1O[C@@H]1O[C@H](C)[C@H](O)[C@H](O)[C@H]1O (some centres undefined)
[1]
  Potency: inactive
[2]
  Potency: inactive
[3]
  Potency: inactive
[4]
  Potency: inactive
[5]
  Potency: inactive
[6]
  Potency: inactive
[7]
  Potency: inactive

## CCCn1c(=O)c2[nH]c(-c3ccc(OCC(=O)O)cc3)nc2n(CCC)c1=O
[1]
  Potency: inactive
[2]
  Potency: inactive
[3]
  Potency: inactive
[4]
  Potency: inactive
[5]
  Potency: inactive
[6]
  Potency: inactive
[7]
  Potency: inactive

## N[C@H]1Cc2ccccc2N(O)C1=O
[1]
  Potency: 12.9 µM (active)
[2]
  Potency: inactive
[3]
  Potency: inactive
[4]
  Potency: inactive
[5]
  Potency: inactive
[6]
  Potency: inactive
[7]
  Potency: inactive

## CC1(C)C[C@H](O)C[C@@]2(C)OC(=O)C=C12
[1]
  Potency: inactive
[2]
  Potency: inactive
[3]
  Potency: inactive
[4]
  Potency: inactive
[5]
  Potency: 39.8 µM (active)
[6]
  Potency: inactive
[7]
  Potency: inactive

## O=C(O)Cc1cn(C2OCC(O)C(O)C2O[C@@H]2O[C@H](CO)[C@@H](O)[C@H](O)[C@H]2O)c2ccccc12 (some centres undefined)
[1]
  Potency: inactive
[2]
  Potency: inactive
[3]
  Potency: inactive
[4]
  Potency: inactive
[5]
  Potency: inactive
[6]
  Potency: inactive
[7]
  Potency: inactive

## C=C1CC2C(C)(CCC(=O)O)C(C(C)(C)O)CCC2(C)C2C(=O)OC(C)(C(=O)OC)C(=O)C12C (centres undefined)
[1]
  Potency: inactive
[2]
  Potency: inactive
[3]
  Potency: inactive
[4]
  Potency: inactive
[5]
  Potency: inactive
[6]
  Potency: inactive
[7]
  Potency: inactive

## CN[C@@H]1[C@H](O[C@H]2[C@H](O[C@@H]3[C@@H](O)[C@H](O)[C@@H](N=C(N)N)[C@H](O)[C@H]3N=C(N)N)O[C@@H](C)[C@]2(O)C=O)O[C@@H](CO)[C@H](O)[C@H]1O
[1]
  Potency: inactive
[2]
  Potency: inactive
[3]
  Potency: inactive
[4]
  Potency: inactive
[5]
  Potency: inactive
[6]
  Potency: inactive
[7]
  Potency: inactive
